Reference: PubChem BioAssay (NCATS)
Values without a mark were called inactive. Records with an inconclusive call do not appear. A call without a number means that no potency is given here. For some assays here: Potency and affinity values are given separately. The source made the active and inactive calls. Unless noted, no rule for the calls is given here.

Experiments:
[1] = Ebola virus entry assay, ratio channel
[2] = Ebola virus entry assay, green channel fluorescence
[3] = Ebola virus entry assay, reporter ratio channel; Channel type: primary
[4] = Ebola virus entry assay, blue channel (ratio component)
[5] = qHTS assay for small molecule agonists of the antioxidant response element (ARE) signaling pathway measured by Nrf2-dependant transcriptional activity - cell viability counter screen (AID 720653; active = well fitted curve in the direction sought with a large enough effect in the repeat runs; an effect the other way counts as inactive or inconclusive); settings: ARE-bla HepG2 viability, CellTiter-Glo ATP luminescence, 16 h; max response: active compounds read low
Procedure, shortened: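 ARE-bla HepG2 cells (2,000/well) rested 5 hrs at 37C/5% CO2, then exposed to compounds in DMSO for 16 hrs. Viability was read in the same wells as intracellular ATP by luminescence, 30 min at room temperature after reagent addition.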

[6] = qHTS Assay for Identifying Gametocytocidal Compounds (AID 743244; active = well fitted curve in the direction sought with a large enough effect; an effect the other way counts as inactive or inconclusive;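 also: actives lower the fluorescent signal which means gametocytes are killed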); settings: P. falciparum 3D7 stage III-V gametocytes, alamarBlue, 72 h; max response: active compounds read low
Procedure, shortened: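 A resazurin-based viability read-out was applied to mature P. falciparum gametocytes: 72 h compound treatment, then 24 h dye incubation, with falling fluorescence signalling gametocytocidal effect.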

[7] = qHTS assay for cell viability of HEK293 cells (AID 743288; active = well fitted curve in the direction sought with a large enough effect; an effect the other way counts as inactive or inconclusive; also: nearly all actives have a fitted effect of over 50% in size); settings: ATP luminescence (CellTiter-Glo), 18 h; max response: active compounds read low
Procedure, shortened: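 Luminescent ATP quantitation served as the viability read-out. Cells (parental HEK293, 2,000/well) received compounds after at least 5 h at 37 C and were exposed for 18 h before a 30 min room-temperature reagent step.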

[8] = qHTS assay for cell viability of the p53RE-bla HCT-116 cell line (AID 743292; active = well fitted curve in the direction sought with a large enough effect; an effect the other way counts as inactive or inconclusive; also: nearly all actives have a fitted effect of over 55% in size); settings: p53RE-bla HCT-116 viability, ATP luminescence, 16 h; series mostly up to 95 µM
Procedure, shortened: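 Compound-exposed HCT-116 (p53RE-bla) cells, 4,000 per well, were kept 16 h at 37 C following a 5 h preincubation. Cell number was estimated from total ATP by CellTiter-Glo luminescence read after 30 min at room temperature.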

[9] = qHTS assay for small molecule antagonists of the retinoid-related orphan receptor gamma (ROR-gamma) signaling pathway - cell viability counter screen (AID 720652; active = well fitted curve in the direction sought with a large enough effect in the repeat runs; an effect the other way counts as inactive or inconclusive;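 also: CHO reporter cells with doxycycline-induced ROR-gamma expression; compound exposure lasted 16 hr before ATP read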); settings: RORgamma reporter cell line viability counter screen; series mostly up to 92.2 µM
Procedure, shortened: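 Counter screen in CHO cells carrying TET-inducible ROR-gamma and an ROR response element-luciferase reporter; cells plated 5 hr, compound pinned, doxycycline added, then 16 hr at 37 C. Viability read as intracellular ATP by CellTiter-Glo luminescence.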

## OCc1c[nH]c2ccccc12
[1]
  outcome: inactive
[2]
  outcome: inactive
[3]
  outcome: inactive
[4]
  outcome: inactive

## CCCCC(CC)COC(=O)/C=C/c1ccc(OC)cc1 (stereo not drawn)
[1]
  outcome: inactive
[2]
  outcome: inactive
[3]
  outcome: inactive
[4]
  outcome: inactive

## COc1ccccc1O
[1]
  outcome: inactive
[2]
  outcome: inactive
[3]
  outcome: inactive
[4]
  outcome: inactive

## S=c1[nH]c2ccccc2s1
[1]
  outcome: inactive
[2]
  outcome: inactive
[3]
  outcome: inactive
[4]
  outcome: inactive

## CC1=C(C/C=C(\C)CCC[C@H](C)CCC[C@H](C)CCCC(C)C)C(=O)c2ccccc2C1=O
[1]
  outcome: inactive
[2]
  outcome: inactive
[3]
  outcome: inactive
[4]
  outcome: inactive

## CC(C)C(C)(C)C(C)(C)C(C)(C)S
[1]
  outcome: inactive
[2]
  outcome: inactive
[3]
  outcome: inactive
[4]
  outcome: inactive

## CCCCC/C(C=O)=C\c1ccccc1
[1]
  outcome: inactive
[2]
  outcome: inactive
[3]
  outcome: inactive
[4]
  outcome: inactive

## Nc1ccc(O)c([N+](=O)[O-])c1
[1]
  outcome: inactive
[2]
  outcome: inactive
[3]
  AC50: 31.6 µM (active)

## C1=CC2C3C=CC(C3)C2C1 (stereo not drawn)
[1]
  outcome: inactive
[2]
  outcome: inactive
[3]
  outcome: inactive
[4]
  outcome: inactive

## CC(C)(C)c1nnc(NS(=O)(=O)c2ccccc2)s1
[1]
  outcome: inactive
[2]
  outcome: inactive
[3]
  outcome: inactive
[4]
  outcome: inactive

## COC(=O)c1c(Cl)c(Cl)c(C(=O)OC)c(Cl)c1Cl
[1]
  outcome: inactive
[2]
  outcome: inactive
[3]
  outcome: inactive
[4]
  outcome: inactive

## CCC(C)(Oc1ccc(C2(c3ccc(OC(C)(CC)C(=O)O)cc3)CCCCC2)cc1)C(=O)O (stereo not drawn)
[1]
  outcome: inactive
[2]
  outcome: inactive
[3]
  outcome: inactive
[4]
  outcome: inactive

## CC1=NN(c2ccccc2)C(=O)C1
[1]
  outcome: inactive
[2]
  outcome: inactive
[3]
  outcome: inactive
[4]
  outcome: inactive

## CN1C(=O)c2ccccc2C1=O
[1]
  outcome: inactive
[2]
  outcome: inactive
[3]
  outcome: inactive
[4]
  outcome: inactive

## Cc1ccc(N)cc1O
[1]
  outcome: inactive
[2]
  outcome: inactive
[3]
  AC50: 31.6 µM (active)

## CCC(C(=O)O)c1ccc(N2Cc3ccccc3C2=O)cc1 (stereo not drawn)
[1]
  outcome: inactive
[2]
  outcome: inactive
[3]
  outcome: inactive
[4]
  outcome: inactive

## NC(CO)C(=O)NNCc1ccc(O)c(O)c1O (stereo not drawn)
[1]
  outcome: inactive
[2]
  outcome: inactive
[3]
  outcome: inactive
[4]
  outcome: inactive

## CC(C)(C)C(O)C(Oc1ccc(Cl)cc1)n1cncn1 (stereo not drawn)
[5]
  max response: -9.81%
[6]
  max response: 12.8%
[7]
  max response: -2.21%
[8]
  Potency: inactive
[1]
  outcome: inactive
[2]
  outcome: inactive
[3]
  outcome: inactive
[4]
  outcome: inactive

## OCCCBr
[9]
  Potency: inactive
[5]
  max response: 4.92%
[6]
  max response: 31%
[7]
  max response: 2.95%
[8]
  Potency: inactive
[1]
  outcome: inactive
[2]
  outcome: inactive
[3]
  outcome: inactive
[4]
  outcome: inactive
